Screens deposited in PubChem BioAssay by University of Kansas High Throughput Screening Laboratory.
The full list was thinned out, with hits kept by preference.
mHTT-CaM PPI inh: mHTT-calmodulin interaction abrogation; P42858; AlphaScreen His-mHTT/GST-CaM binding, luminescence; inhibition, % at 15 µM; hit rate 3.6% among 190,000;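 note: 0% = both proteins with DMSO and 100% = one protein alone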
Target sequence (P42858 whole entry, looked up, stated change not applied): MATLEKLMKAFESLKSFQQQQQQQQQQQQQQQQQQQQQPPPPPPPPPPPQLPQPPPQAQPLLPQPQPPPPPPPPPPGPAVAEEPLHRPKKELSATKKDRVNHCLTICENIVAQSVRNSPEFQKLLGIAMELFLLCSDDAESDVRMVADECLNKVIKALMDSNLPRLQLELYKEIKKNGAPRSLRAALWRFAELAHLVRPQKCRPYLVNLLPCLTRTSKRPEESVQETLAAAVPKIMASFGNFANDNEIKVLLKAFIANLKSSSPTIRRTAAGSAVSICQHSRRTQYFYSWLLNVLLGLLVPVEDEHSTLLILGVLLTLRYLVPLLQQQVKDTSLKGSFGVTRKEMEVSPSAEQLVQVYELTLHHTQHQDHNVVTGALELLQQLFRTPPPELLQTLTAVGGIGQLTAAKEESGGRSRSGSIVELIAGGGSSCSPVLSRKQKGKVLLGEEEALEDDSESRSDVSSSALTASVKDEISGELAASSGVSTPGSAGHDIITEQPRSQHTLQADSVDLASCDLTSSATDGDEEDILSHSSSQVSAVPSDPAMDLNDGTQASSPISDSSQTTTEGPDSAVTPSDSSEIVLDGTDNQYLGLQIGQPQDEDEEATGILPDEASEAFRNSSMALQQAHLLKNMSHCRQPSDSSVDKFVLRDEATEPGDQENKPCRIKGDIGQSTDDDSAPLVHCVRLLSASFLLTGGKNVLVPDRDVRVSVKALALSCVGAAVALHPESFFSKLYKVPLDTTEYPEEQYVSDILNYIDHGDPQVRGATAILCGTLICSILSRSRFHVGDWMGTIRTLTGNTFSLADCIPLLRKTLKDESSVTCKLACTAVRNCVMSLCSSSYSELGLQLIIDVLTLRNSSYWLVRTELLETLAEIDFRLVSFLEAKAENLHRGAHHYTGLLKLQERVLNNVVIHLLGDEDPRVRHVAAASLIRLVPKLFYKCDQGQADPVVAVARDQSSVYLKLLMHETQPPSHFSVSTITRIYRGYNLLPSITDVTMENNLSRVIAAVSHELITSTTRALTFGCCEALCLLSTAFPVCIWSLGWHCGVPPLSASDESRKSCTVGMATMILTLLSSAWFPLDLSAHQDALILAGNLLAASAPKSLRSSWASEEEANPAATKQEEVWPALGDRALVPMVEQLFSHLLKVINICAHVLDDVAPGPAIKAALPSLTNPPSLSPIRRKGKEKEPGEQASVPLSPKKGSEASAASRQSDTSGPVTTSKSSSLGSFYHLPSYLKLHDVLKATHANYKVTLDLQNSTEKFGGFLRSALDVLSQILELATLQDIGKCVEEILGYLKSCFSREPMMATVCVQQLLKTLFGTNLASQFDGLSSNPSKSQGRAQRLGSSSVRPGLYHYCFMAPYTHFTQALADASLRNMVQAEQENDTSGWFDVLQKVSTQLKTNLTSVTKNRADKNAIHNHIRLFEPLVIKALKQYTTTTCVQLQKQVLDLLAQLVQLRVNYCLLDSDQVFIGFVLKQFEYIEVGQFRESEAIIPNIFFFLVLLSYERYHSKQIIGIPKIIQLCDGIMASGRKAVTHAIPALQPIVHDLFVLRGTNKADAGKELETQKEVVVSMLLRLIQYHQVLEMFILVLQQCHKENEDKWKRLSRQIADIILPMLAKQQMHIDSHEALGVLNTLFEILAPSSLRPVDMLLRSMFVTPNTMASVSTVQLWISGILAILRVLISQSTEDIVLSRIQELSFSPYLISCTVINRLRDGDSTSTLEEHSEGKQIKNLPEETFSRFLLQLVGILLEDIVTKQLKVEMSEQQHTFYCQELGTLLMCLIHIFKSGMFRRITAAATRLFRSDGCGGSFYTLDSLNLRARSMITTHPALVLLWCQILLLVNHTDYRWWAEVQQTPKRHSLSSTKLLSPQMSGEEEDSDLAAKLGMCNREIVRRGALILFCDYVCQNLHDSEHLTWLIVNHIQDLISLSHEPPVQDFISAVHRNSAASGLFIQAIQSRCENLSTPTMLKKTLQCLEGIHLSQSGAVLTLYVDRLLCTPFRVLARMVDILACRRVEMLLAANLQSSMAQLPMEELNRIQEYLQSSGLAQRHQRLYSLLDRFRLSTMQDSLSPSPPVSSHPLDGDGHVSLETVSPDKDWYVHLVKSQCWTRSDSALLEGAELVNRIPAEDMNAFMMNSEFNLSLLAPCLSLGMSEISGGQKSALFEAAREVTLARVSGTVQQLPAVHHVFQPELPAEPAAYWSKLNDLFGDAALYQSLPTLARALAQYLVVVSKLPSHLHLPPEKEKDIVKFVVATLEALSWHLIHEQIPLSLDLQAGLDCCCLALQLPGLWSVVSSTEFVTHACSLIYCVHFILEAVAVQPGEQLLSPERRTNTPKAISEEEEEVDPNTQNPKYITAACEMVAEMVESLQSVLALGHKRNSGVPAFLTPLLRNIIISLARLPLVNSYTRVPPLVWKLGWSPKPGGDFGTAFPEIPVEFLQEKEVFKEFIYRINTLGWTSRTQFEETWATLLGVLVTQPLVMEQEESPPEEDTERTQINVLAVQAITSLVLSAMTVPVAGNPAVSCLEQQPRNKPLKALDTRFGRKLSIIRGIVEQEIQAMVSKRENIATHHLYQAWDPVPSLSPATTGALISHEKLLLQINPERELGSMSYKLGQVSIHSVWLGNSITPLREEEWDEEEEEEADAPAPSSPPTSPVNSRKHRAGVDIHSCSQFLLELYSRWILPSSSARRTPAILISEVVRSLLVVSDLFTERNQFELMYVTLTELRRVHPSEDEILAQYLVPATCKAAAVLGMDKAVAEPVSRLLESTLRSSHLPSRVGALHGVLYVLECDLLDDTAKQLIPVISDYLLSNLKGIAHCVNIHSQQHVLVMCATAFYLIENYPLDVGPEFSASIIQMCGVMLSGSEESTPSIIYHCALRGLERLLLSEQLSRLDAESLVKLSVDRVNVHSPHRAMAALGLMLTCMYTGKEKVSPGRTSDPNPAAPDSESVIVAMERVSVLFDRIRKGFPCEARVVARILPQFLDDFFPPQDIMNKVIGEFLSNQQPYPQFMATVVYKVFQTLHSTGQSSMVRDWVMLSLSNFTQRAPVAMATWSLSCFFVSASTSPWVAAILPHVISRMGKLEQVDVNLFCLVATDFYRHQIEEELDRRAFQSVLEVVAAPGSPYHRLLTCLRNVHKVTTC
Pf apPOL block: Pf-apPOL DNA polymerase inhibition; inhibition, % at 10 µM; hit rate 0.25% among 210,000; Recombinant Pf-apPOL, molecular beacon fluorescence, 1.5 h
* marks the source's active call; other numbers are inactive results; i = inactive; / = not tested or not shown; ! = repeats disagree. Cut-off read from the data, not from the text of the source: active = inhibition above about 50%; inactive = the rest.

SMILES	mHTT-CaM PPI inh	Pf apPOL block
Cc1ccc(-c2cc(=O)n(CC(=O)Nc3ccc(C)c(C)c3)[nH]2)cc1	10	2
O=C(c1ccc2nsnc2c1)N1CC(c2nc(-c3cccs3)no2)C1	-2	-4
CCOc1cc(/C=C2\C(=O)ON=C2C)cc(Cl)c1OCc1ccccc1F	96*	-1
COC(=O)CCCn1cc(CN2CC(N3CCCCC3)CS2(=O)=O)nn1 (stereo unspecified)	-13	-3
COc1cccc(CC(=O)N2CC3CC(NS(C)(=O)=O)C2C3)c1 (stereo unspecified)	4	-4
Cc1cccc(NC(c2cccc(C)n2)c2ccc3ccc(C)nc3c2O)n1 (stereo unspecified)	76*	1
COc1cccc(NC(=O)c2cc(Br)ccc2OC)c1	-6	-1
CC(=O)Nc1nc2nccc(-c3ccccc3)n2n1	-4	-6
O=C(CN1C(=O)c2ccccc2C1=O)Nc1ccccc1-c1nc2ccccc2s1	-14	-1
Cc1cccc(C2=NC3(CCN(Cc4cccc(F)c4)CC3)NC2=O)c1	18	-7
CC1C(c2ccccc2)C(C#N)(C#N)C2(C#N)CC1(O)NC2=O (stereo unspecified)	-8	-1
Cc1ccc(C2=NN(C(=O)CN(C)C(=O)C3CC3)C(c3ccc(F)cc3)C2)cc1C (stereo unspecified)	-4	-2
COc1ccc(-c2c(C#N)c(N)nc3sc(C(=O)c4ccc(C)cc4)c(N)c23)cc1	-3	-1
N#Cc1ccc(N2C=C(C(=O)N3CCCCC3)S(=O)(=O)c3ccccc32)cc1	-6	0
CCc1ccccc1NC(=O)c1ccc([N+](=O)[O-])cc1Cl	-7	-6
CN(C)c1ccc(NC(=O)CCN2CCN(C3c4ccccc4-c4ccccc43)CC2)cc1	93*	-5
CCC(C)Nc1nc(-c2cc(OC)c(OC)c(OC)c2)nc2ccccc12 (stereo unspecified)	-4	51*
O=[N+]([O-])c1cccc(NC2OCC(O)C(O)C2O)c1 (stereo unspecified)	7	1
Cc1cccc(Cn2c3c(c(C)c2C(=O)NCc2ccccn2)CCCC3)c1	86*	4
C[C@@]12CCC=C[C@H]1[C@H](c1ccc(C(F)(F)F)cc1)N(Cc1ccccc1)C2=O	83*	-2
CCOc1ccc(CN2CCc3nc(N4CCCC4)ncc3C2)cc1OCC	0	3
CC(=O)N1CCCC(c2ccnc(Nc3cccc(C)c3)n2)C1 (stereo unspecified)	11	-7
Cc1cc2c(C(C)C)c(O)c(O)c(C=NCSN)c2c(O)c1-c1c(C)cc2c(C(C)C)c(O)c(O)c(C=NCSN)c2c1O	100*	/
CCCn1c(=O)c(C(=O)NCc2ccccc2Cl)c(O)c2ccccc21	4	-4
O=S(=O)(NCC1CCN(Cc2ccccc2)CC1)C1CC1	-9	-2
SMILES	mHTT-CaM PPI inh	Pf apPOL block
Cc1ccc(Cl)cc1NC(=O)N1CCc2nc[nH]c2C1	-10	-1
COc1ccc(NC(=O)Cn2ccc3c(=O)[nH]ccc32)cc1	18	53*
CCc1ccc(C2CC(c3cc(OC)ccc3OC)n3ncnc3N2)cc1 (stereo unspecified)	51*	-7
Cn1c(N2CCC(C(=O)NCc3ccccn3)CC2)cc(=O)n(C)c1=O	70*	1
Cc1[nH]c2ccccc2c1C(c1ccco1)c1c(C)[nH]c2ccccc12	55*	-4
CCCCC(C(=O)O)N1C(=O)C(=Cc2ccco2)SC1=S (stereo unspecified)	29	52*
O=S(=O)(Nc1nccs1)c1ccc2ccccc2c1	-2	/
O=C(c1ccc(Cn2cncn2)cc1)N1CCc2ccccc2C1	3	-10
Cc1ccc(O)c(CN2CCCn3cccc3C2c2cccc(O)c2)c1 (stereo unspecified)	100*	-4
Oc1ccc2ccccc2c1N=Nc1ccccn1	/	-207
Cc1ccc(/C=C2\C(=O)Nc3ccc(Br)cc32)cc1	43	-9
O=C(Nc1nnc(C2CC(=O)N(c3ccc(Cl)cc3)C2)o1)c1ccc(F)cc1 (stereo unspecified)	16	-2
CC1(C)C(=O)OC(c2ccccc2)C2(CCCCC2)C1=O (stereo unspecified)	-5	-7
Cc1ccc(NC(=O)Cn2cccc2-c2nnc(C3CC3)o2)cc1Cl	-8	-2
COc1ccc(NC(=O)N2CCn3cccc3C2Cc2ccccc2)c(OC)c1 (stereo unspecified)	54*	-1
CC1(C)CC(=O)C2=C(C1)NC1=C(C(=O)c3ccccc31)C2c1cc([N+](=O)[O-])ccc1O (stereo unspecified)	63*	4
Brc1csc(CN2CCc3nc(N4CCCC4)ncc3C2)c1	99*	6
N#CC1=C(N)N(c2ccc(Br)cc2)C2=C(C(=O)CCC2)C1c1ccsc1 (stereo unspecified)	8	0
COc1cc(S(=O)(=O)n2nnc3ccccc32)ccc1Cl	88*!	-9
CCN1c2ccccc2NC2N=C(OC)C(c3ccccc3)C21 (stereo unspecified)	41	-2
CCCN1CCN(C(=O)c2c(C)sc3ccn(C)c(=O)c23)CC1	14	-3
COc1ccc(Br)cc1CNC(=O)C(C)N1C(=O)COc2ccc(C)cc21 (stereo unspecified)	8	-8
COc1ccc(N=c2scc(-c3ccc(OC)cc3F)n2CCO)cc1	27	-6
Nc1nc2n(n1)C(c1cccs1)CC(c1ccc(Cl)c(Cl)c1)N2 (stereo unspecified)	84*	-8
COc1ccc(C2C(C#N)=C(N)Oc3n[nH]c(-c4ccc(OC)c(OC)c4)c32)cc1O (stereo unspecified)	10	-1
SMILES	mHTT-CaM PPI inh	Pf apPOL block
O=C(O)C(Cc1ccccc1)N/C=C/C(=O)C(F)(F)F (stereo unspecified)	3	0
Cc1cccc(Nc2nc3nonc3nc2Cl)c1	25	7
COc1ccc(Cl)cc1NC(=O)CN1C(=O)CC(C)Sc2ccccc21 (stereo unspecified)	0	-4
CC(=O)Nc1c2c(nn1-c1cccc(C)c1C)CS(=O)(=O)C2	-3	-5
Cc1ccc(Cl)cc1N1C(=O)c2ccccc2C1C(=O)NC1CCCCC1 (stereo unspecified)	14	-18
Cn1c(N2CCC(C(=O)N3CCN(c4ccc(Cl)cc4)CC3)CC2)cc(=O)n(C)c1=O	50	-1
COc1cc(/C=C2\C(=O)Nc3ccc(Br)cc32)cc(Br)c1OC	59*	-5
CC(C)(C)c1cc(S)cc(C(C)(C)C)c1O	13	/
CCOc1cc(/C=C2/C(=O)ON=C2C)ccc1OCc1cccc(F)c1	93*	2
CCN(CC)c1ccc(Nc2nc(-c3ccccn3)cs2)cc1	100*	-4
CCOc1cccc2cc(C(=O)NC3CCCC3)c(=O)oc12	-6	-6
COc1ccc(Nc2ncnc3c2cnn3-c2ccc(C)cc2C)c(OC)c1	11	-3
CCn1cc(-c2nc(C)c(C(=O)Nc3ccc(C)cc3)s2)c2cccnc21	-14	2
COc1ccc(CNC(=O)Cc2nc(-c3ccncc3)n[nH]2)cc1	-11	-5
N#C/C(=C\c1ccco1)c1nc(-c2ccccc2)cs1	-10	-3
COc1cccc2c1OC1(CCC(C)CC1)N1N=C(c3cccs3)CC21 (stereo unspecified)	36	-15
COCc1cc(C)nc2sc(C(=O)Nc3cccc(C(F)(F)F)c3)c(N)c12	-22	12
CCN1C(=O)Cc2ccccc2C1C(=O)NCc1cccc(Cl)c1 (stereo unspecified)	1	1
